Measured values: PubChem BioAssay (Tox21)
Records with an inconclusive call do not appear. Calls of active or inactive are those of the source. Unless noted, calls come from the whole dose curve; as a rule, active = well fitted curve in the direction sought with a large enough effect in the repeat runs; inconclusive = weak or mixed curves; inactive = no such curve, though single readings can be large; an effect the other way counts as inactive or inconclusive.

Assays:
[1] = qHTS assay to identify small molecule agonists of the vitamin D receptor (VDR) signaling pathway - cell viability counter screen (AID 743224); conditions: VDR-bla HEK293T viability, CellTiter-Glo luminescence, 16 h; series mostly up to 62.6 µM; note: nearly all actives have a fitted effect of over 50% in size
In short: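 Plated VDR-bla cells (4 h, 37C) received compound, incubated 16 h, then LiveBLAzer substrate 2 h RT; CellTiter-Glo added afterwards, luminescence read at 30 min.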

[2] = qHTS assay to identify small molecule antagonists of the vitamin D receptor (VDR) signaling pathway - cell viability counter screen (AID 743225); conditions: VDR-bla HEK293T viability, CellTiter-Glo luminescence, 16 h; series mostly up to 61 µM; note: nearly all actives have a fitted effect of over 50% in size
In short: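 Cytotoxicity counter screen read by CellTiter-Glo luminescence (30 min, room temperature) in the same wells as the VDR-bla antagonist readout. HEK 293T VDR-UAS-bla cells had 16 h at 37C with compound and 3 nM (final) 1-alpha,25-dihydroxyvitamin D3, then 2 h with FRET substrate.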

[3] = qHTS assay to identify small molecule agonists of the NFkB signaling pathway - cell viability counter screen (AID 1159515; calls by dose curve; note: nearly all actives have a fitted effect of over 55% in size); conditions: NFkB-bla ME-180 viability, CellTiter-Glo luminescence, 5 h; series mostly up to 61 µM
In short: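 Using the same wells as the NFkB reporter read, ME-180 NFkB-bla cells given compounds for 5 hr were assessed for viability via CellTiter-Glo, with luminescence taken after a 30 min room-temperature incubation.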

[4] = qHTS assay to identify small molecule agonists of the endoplasmic reticulum stress response signaling pathway (AID 1159516; active = well fitted activation curve with a large enough effect in the signal ratio in the repeat runs, not every such curve was filed as active; the % refers to the signal ratio); conditions: ESRE-bla HeLa, ER stress beta-lactamase reporter, 5 h; series mostly up to 61 µM
In short: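 An ESRE-bla HeLa cell assay: compounds were pin-transferred from DMSO onto overnight-plated cells and left 5 hr at 37 C. Substrate was then loaded for 2 hr at room temperature before reading fluorescence at 460 nm and 530 nm.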

[5] = qHTS assay to identify small molecule agonists of the endoplasmic reticulum stress response signaling pathway - cell viability counter screen (AID 1159517; calls by dose curve;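 note: HeLa cells carrying an ER stress response element beta-lactamase reporter; nearly all actives have a fitted effect of over 50% in size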); conditions: ESRE-bla HeLa viability, CellTiter-Glo luminescence, 5 h; series mostly up to 61 µM
In short: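 HeLa cells carrying an ESRE-driven beta-lactamase reporter receive compound for 5 hr at 37 C. Cell viability is then gauged with CellTiter-Glo by luminescence, 30 min at room temperature.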

[6] = qHTS assay to identify small molecule antagonists of the retinoid-related orphan receptor gamma (ROR-gamma) signaling pathway - cell viability counter screen (AID 1159520); conditions: Tet-on RORgamma CHO cells viability, ATP luminescence, 16 h; series mostly up to 92.4 µM; note: nearly all actives have a fitted effect of over 50% in size
In short: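 Cytotoxicity was read from cellular ATP (CellTiter-Glo luminescence) after 16 hr at 37 C with 1 uM doxycycline induction. The inducer was added 2 hr after compound transfer to Tet-on ROR gamma CHO cells.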

[7] = target: Nuclear receptor ROR-gamma (Homo sapiens) (UniProt P51449); experiment: qHTS assay to identify small molecule antagonists of the retinoid-related orphan receptor gamma (ROR-gamma) signaling pathway (AID 1159521; note: nearly all actives have a fitted effect of over 50% in size; note: potency is the fitted concentration of half-maximal effect); conditions: Tet-on RORgamma CHO cells, RORE-luciferase, 16 h; series mostly up to 92.4 µM
In short: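 Antagonist read-out: drop in luminescence (ONE-Glo) from an RORE-LUC reporter in CHO cells with doxycycline-inducible ROR-gamma; 2 hr compound pretreatment, 1 uM doxycycline, 16 hr incubation at 37 C.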

[8] = qHTS assay to identify small molecule agonists of the AP-1 signaling pathway (AID 1159526; calls by dose curve); conditions: ME-180 AP-1-bla reporter, beta-lactamase FRET ratio, 5 h; series mostly up to 76.8 µM
[9] = qHTS assay to identify small molecule agonists of the RXR signaling pathway - cell viability counter screen (AID 1159529); conditions: RXR-alpha-bla HEK293T viability, CellTiter-Glo, 16 h; series mostly up to 76.8 µM; note: nearly all actives have a fitted effect of over 50% in size
In short: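 CellTiter-Glo luminescence gave viability in the wells also read for beta-lactamase. Cells (RXR-alpha-UAS-bla HEK 293T, 2% charcoal-stripped FBS medium) had 5 hr plating, then 16 hr compound exposure at 37 C; tetraoctyl ammonium bromide served as positive control.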

[10] = qHTS assay to identify small molecule antagonists of the retinoid acid receptor (RAR) signaling pathway - cell viability counter screen (AID 1159551); conditions: C3RL4 cells viability, ATP luminescence (CellTiter-Glo), 6 h; series mostly up to 92.4 µM; note: nearly all actives have a fitted effect of over 35% in size
In short: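 Retinol-stimulated (1 uM final) C3RL4 cells, compound 6 h, 37 C; readout CellTiter-Glo luminescence (ATP) after 30 min RT incubation.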

[11] = qHTS assay to identify small molecule antagonists of the retinoic acid receptor (RAR) signaling pathway (AID 1159552; note: nearly all actives have a fitted effect of over 50% in size); conditions: C3RL4 RARE luciferase reporter, retinol-stimulated, 6 h; series mostly up to 92.4 µM
In short: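 Luminescent RARE reporter read-out in C3RL4 cells: 6 hr co-treatment at 37 C of test compounds with retinol at 1 uM final. Cells plated overnight beforehand; luciferase reagent incubated 30 min at room temperature before reading.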

[12] = qHTS assay to identify small molecule antagonists of the estrogen related receptor (ERR) signaling pathway from Tox21 library - cell viability counter screen (AID 1224834); conditions: ERR reporter cells viability, CellTiter-Fluor, 17.5 h; series mostly up to 92.4 µM; note: nearly all actives have a fitted effect of over 30% in size
In short: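 After 17.5 h of compound exposure at 37 C, ERR cells are incubated with CellTiter-Fluor for 30 min and fluorescence intensity serves as the viability measure.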

[13] = qHTS assay to identify small molecule agonists of the retinoic acid receptor (RAR) signaling pathway (AID 1159553); conditions: C3RL4 RARE luciferase reporter, agonist, 6 h; series mostly up to 73.3 µM; note: potency is the fitted concentration of half-maximal effect
In short: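 Reporter readout comes from luciferase under RARE control in C3RL4 cells; compound exposure lasts 6 hr at 37 C in 5% CO2, and luminescence is recorded following a 30 min room-temperature incubation with reagent.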

[14] = qHTS assay to identify small molecule agonists of the AP-1 signaling pathway - cell viability counter screen (AID 1159525; calls by dose curve; note: nearly all actives have a fitted effect of over 55% in size); conditions: ME-180 (cervical carcinoma) AP-1-bla cells viability, ATP luminescence, 5 h; series mostly up to 76.8 µM
In short: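 Luminescent ATP readout (Cell Titer Glo, 30 min RT), normalised to DMSO and tetra n-octyl ammonium bromide controls. Cells were ME-180 AP-1-bla in 0.5% dialyzed FBS Opti-MEM, with a 5 h, 37 °C compound exposure.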

[15] = target: Retinoic acid receptor RXR-alpha (Homo sapiens) (UniProt P19793); experiment: qHTS assay to identify small molecule agonists of the RXR signaling pathway (AID 1159527; calls by dose curve; note: nearly all actives have a fitted effect of over 35% in size); conditions: HEK293T RXRa-UAS-bla, beta-lactamase ratio, 16 h; series mostly up to 76.8 µM
Sequence of Retinoic acid receptor RXR-alpha (Homo sapiens) (P19793 whole entry, looked up): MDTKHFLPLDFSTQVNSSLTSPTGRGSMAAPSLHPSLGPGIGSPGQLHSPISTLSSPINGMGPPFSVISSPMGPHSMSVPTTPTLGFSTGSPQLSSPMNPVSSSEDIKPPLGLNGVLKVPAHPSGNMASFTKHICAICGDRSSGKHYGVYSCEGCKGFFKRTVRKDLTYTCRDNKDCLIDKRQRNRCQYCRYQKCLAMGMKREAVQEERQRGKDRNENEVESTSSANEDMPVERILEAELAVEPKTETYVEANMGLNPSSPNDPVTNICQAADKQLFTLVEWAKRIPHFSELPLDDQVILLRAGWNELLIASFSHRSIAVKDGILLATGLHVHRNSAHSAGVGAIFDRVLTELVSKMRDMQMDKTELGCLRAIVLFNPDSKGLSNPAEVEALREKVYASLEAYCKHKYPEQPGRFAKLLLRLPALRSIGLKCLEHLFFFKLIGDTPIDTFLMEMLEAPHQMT
In short: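 Agonist-mode beta-lactamase reporter assay: HEK 293T RXR-alpha-UAS-bla cells treated 16 hr at 37 C with compounds, 9-cis retinoic acid as positive control. LiveBLAzer FRET substrate, 405 nm excitation, 460/530 nm emission.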

[16] = qHTS assay to identify small molecule antagonists of the estrogen related receptor (ERR) signaling pathway (AID 1224819); conditions: ERR reporter cell line, luciferase inhibition; series mostly up to 46.1 µM
In short: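 Luminescence readout (One-Glo, 30 min, RT) of ERR cell line after 18 h compound exposure at 37 C; cells seeded 2,000/well, pre-incubated 6 h, compounds pinned from DMSO stocks.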

[17] = qHTS assay to identify small molecule agonists of the estrogen related receptor (ERR) signaling pathway (AID 1224820); conditions: ERR reporter cell line, luciferase agonist mode; series mostly up to 46.1 µM
In short: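 Cells: ERR line from NTP, 2,000/well. Pre-incubation 6 h, 37 C/5% CO2. Compound (DMSO) pin transfer, 18 h 37 C. One-Glo, 30 min RT, luminescence.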

[18] = tested on: estrogen-related receptor alpha (ERRalpha) with PGC-1alpha coactivator, human; experiment: qHTS assay to identify small molecule antagonists of the estrogen related receptor signaling pathway with the pleiotropic PPARgamma coactivator (PGC) (AID 1224821; calls by dose curve); conditions: ERR/PGC reporter cell line, luciferase, antagonist mode; series mostly up to 46.1 µM
In short: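 Luminescent read-out (One-Glo, 30 min at room temperature) following 18 h treatment of PGC/ERR cells at 37 C with compounds delivered in DMSO. Cells had settled 6 h at 37 C/5% CO2 before dosing.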

[19] = qHTS assay to identify small molecule antagonists of the estrogen related receptor signaling pathway with the pleiotropic PPARgamma coactivator (PGC) cell viability counter screen (AID 1224822); conditions: ERR/PGC reporter cell line viability counter screen; series mostly up to 46.1 µM
In short: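 PGC/ERR cells were plated at 2,000 per well and allowed 6 h to settle before compound addition. Following 17.5 h at 37 C, CellTiter-Fluor reagent was added and fluorescence was read 30 min later.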

[20] = qHTS assay to identify small molecule agonists of the estrogen related receptor signaling pathway with the pleiotropic PPARgamma coactivator (PGC) (AID 1224823); conditions: ERR/PGC reporter cell line, luciferase agonist mode; series mostly up to 46.1 µM
In short: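 Steps: plate PGC/ERR cells at 2,000 cells/well; incubate 6 h, 37 C/5% CO2; pin-transfer compounds (DMSO); incubate 18 h, 37 C; add One-Glo; 30 min RT; read luminescence.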

Measured: Potency

CCCCCOC(=O)COc1cc(N2C(=O)C3=C(CCCC3)C2=O)c(F)cc1Cl
not listed: [13] | [14] | [15] | [16] | [17] | [18] | [19] | [20]
inactive: all other assays above

CC(C)CCCCCCOC(=O)c1ccc(C(=O)OCCCCCCC(C)C)c(C(=O)OCCCCCCC(C)C)c1
not listed: [14] | [15] | [16] | [17] | [18] | [19] | [20]
inactive: all other assays above

CC(C)(Oc1ccc(Cl)cc1)C(=O)OCCCOC(=O)C(C)(C)Oc1ccc(Cl)cc1
not listed: [10] | [14] | [15] | [16] | [17] | [18] | [19] | [20]
inactive: all other assays above

CC[C@H](C)[C@H](N)C(=O)O
inactive: [1] | [2] | [3] | [4] | [5] | [6] | [14] | [8] | [15] | [10]

O=C(O)COC(=O)Cc1ccccc1Nc1c(Cl)cccc1Cl
not listed: [7] | [13] | [15] | [16] | [17] | [18] | [19] | [20]
inactive: all other assays above

CCCCCOC(=O)c1ccc(O)cc1
active: [13] 1.23 µM
not listed: [8] | [12] | [14] | [16] | [17] | [18] | [19] | [20]
inactive: all other assays above

SC1CCCC1
not listed: [13] | [14] | [15] | [16] | [17] | [18] | [19] | [20]
inactive: all other assays above

NC(=S)N/N=C/c1cccnc1
not listed: [7] | [15] | [16] | [17] | [18] | [19] | [20]
inactive: all other assays above

OCC1CC2CC1C1CCC(CO)C21 (centres undefined)
not listed: [14] | [15] | [16] | [17] | [18] | [19] | [20]
inactive: all other assays above

C=C(C)C(=O)OCCN(C)C
not listed: [7] | [13] | [15] | [16] | [17] | [18] | [19] | [20]
inactive: all other assays above

OC(CCN1CCCCC1)(c1ccccc1)C1CCCCC1 (centres undefined)
not listed: [8] | [10] | [11] | [12] | [13] | [14] | [15]
inactive: all other assays above

O=c1c2ccccc2nnn1CCl
inactive: [1] | [2] | [3] | [4] | [5] | [6] | [14] | [8] | [15] | [11] | [12]

Cn1c(N)nc2nc[nH]c2c1=O
active: [7] 27 µM
inactive: [1] | [2] | [3] | [4] | [5] | [6] | [9] | [11] | [13]

CC(=O)N(CC(=O)N(C)C)c1ccccc1
inactive: [1] | [2] | [3] | [4] | [5] | [6] | [7] | [15] | [9] | [10] | [12]

O=C(O)Cn1c(C(=O)Nc2nc(-c3ccccc3Cl)cs2)cc2ccccc21
inactive: [1] | [2] | [3] | [4] | [5] | [6] | [7] | [10] | [11] | [12]

CN(c1nccc(=O)[nH]1)C1CCN(c2nc3ccccc3n2Cc2ccc(F)cc2)CC1
not listed: [7] | [13] | [15] | [16] | [17] | [18] | [19] | [20]
inactive: all other assays above

O=C1c2cccc(O)c2C(=O)c2c(O)cc(CO)cc21
inactive: [1] | [2] | [3] | [4] | [5] | [6] | [7] | [8] | [11]

Oc1ccc(Sc2ccc(O)cc2)cc1
inactive: [1] | [2] | [3] | [4] | [5] | [6] | [14] | [8] | [15] | [10] | [11]

N#Cc1cc2ccccc2c2ccccc12
inactive: [1] | [2] | [3] | [4] | [5] | [6] | [7] | [15] | [10] | [11] | [12]
